Sampled rows, rich in hits. Any-hit rate of the full collection: about 4%.
Mdm2-MdmX inh: disrupts the human Mdm2-MdmX interaction; inhibition, % at 8 µM; 330,000 tested, 3% active; SaOS-2 split-luciferase Mdm2/MdmX complementation, luminescence; O15151+Q00987;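 active = inhibition of at least 50% at 8 µM in the primary screen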
Target sequence (O15151 whole entry, looked up): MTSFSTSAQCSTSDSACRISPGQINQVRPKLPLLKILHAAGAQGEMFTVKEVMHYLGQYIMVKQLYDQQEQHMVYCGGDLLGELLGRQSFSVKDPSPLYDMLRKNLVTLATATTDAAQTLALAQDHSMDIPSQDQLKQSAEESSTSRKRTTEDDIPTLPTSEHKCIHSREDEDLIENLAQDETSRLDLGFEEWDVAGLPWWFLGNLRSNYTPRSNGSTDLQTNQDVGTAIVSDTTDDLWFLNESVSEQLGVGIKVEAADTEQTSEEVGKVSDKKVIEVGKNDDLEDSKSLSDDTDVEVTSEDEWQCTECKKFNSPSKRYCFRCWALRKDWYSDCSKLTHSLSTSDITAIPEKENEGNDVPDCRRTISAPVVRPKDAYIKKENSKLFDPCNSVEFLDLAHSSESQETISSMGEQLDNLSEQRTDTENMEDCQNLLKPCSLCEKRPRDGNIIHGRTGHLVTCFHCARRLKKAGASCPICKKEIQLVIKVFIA
Target sequence (Q00987 whole entry, looked up): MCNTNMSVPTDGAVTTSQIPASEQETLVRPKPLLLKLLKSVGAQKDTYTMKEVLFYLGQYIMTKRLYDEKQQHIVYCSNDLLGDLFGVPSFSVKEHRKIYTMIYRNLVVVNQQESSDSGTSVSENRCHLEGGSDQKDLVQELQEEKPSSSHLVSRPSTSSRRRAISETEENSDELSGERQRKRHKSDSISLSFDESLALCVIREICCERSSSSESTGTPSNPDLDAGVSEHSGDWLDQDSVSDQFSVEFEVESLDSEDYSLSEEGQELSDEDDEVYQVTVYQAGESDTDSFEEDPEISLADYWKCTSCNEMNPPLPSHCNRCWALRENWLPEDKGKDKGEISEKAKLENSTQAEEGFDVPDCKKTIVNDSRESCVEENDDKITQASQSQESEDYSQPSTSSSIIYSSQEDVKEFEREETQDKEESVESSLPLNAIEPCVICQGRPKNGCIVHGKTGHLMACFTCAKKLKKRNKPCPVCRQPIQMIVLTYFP
Beta cell apopt: blocks beta cell apoptosis. AID 435005. 300,000 tested, 0.8% active. INS-1E cytokine-induced death, ATP luminescence, 48 h; percent of positive-control rescue, neutral wells zero. protection from apoptosis, % (test concentration not listed);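 active = Every replicate reaches about 75%, or at least half do and their mean reaches it too, limit read from the data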;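 also: 0% = cytokine-treated negative control wells and 100% = positive control rescue; higher means more ATP so stronger rescue from cytokine killing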
CSC inhib: cancer stem cell inhibition; 300,000 tested, 1.1% active; AID 2717; cancer stem cell-like cells viability, luminescence; inhibition, % at 7.5 µM; in the data active = inhibition above about 75%; tested in HMLE shEcad cells
PAX8 reporter: inhibitors of PAX8 transcriptional activity in RMG-I cells; inhibition, % at 12.6 µM; 360,000 tested, 1.2% active; RMG-I TPO-luciferase reporter, SteadyGlo, 24 h;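 active = mean replicate inhibition at least 60% with every replicate also reaching 60%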;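 also: luciferase light reporting Pax8 driven TPO promoter activity; plate controls were median of neutral control wells for no effect and mitoxantrone controls for full effect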
Shn3 inh set2: inhibitors of Schnurri-3 3'UTR reporter in osteoblasts. Clone20 osteoblast Shn3 3'UTR firefly luciferase, 24 h. inhibition, % at 12.5 µM. 360,000 tested, 0.52% active. AID 588674;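 active = mean inhibition of at least 75% with every replicate also reaching 75%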;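 also: 0% = median of neutral control wells and 100% = pilot-screen positive control compound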
Gli-Sufu block: Gli-Sufu pathway antagonism; inhibition, % at 5 µM; AID 588413; 340,000 tested, 0.74% active; Sufu-KO-LIGHT fibroblasts, Gli luciferase reporter luminescence;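 active = inhibition above about 55%, limit read from the data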;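 also: 0% = DMSO-treated cells and 100% = wells with medium but no cells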
Gli-Sufu confirm: Gli-SUFU antagonism confirmation, single concentration; Sufu-KO-LIGHT cells, Gli luciferase reporter, luminescence; inhibition, % at 5 µM; shares compounds with Gli-Sufu block; 2,500 tested, 40% active; AID 602428;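 active = mean inhibition at 5 µM reaching about 45%, limit read from the data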;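 also: plate controls were DMSO-treated cells for no effect and wells lacking cells for full effect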
Gli cytotox: cytotoxic in Gli-SUFU antagonist counter-screen | shares compounds with Gli-Sufu block | cytotoxicity, % at 5 µM | Sufu-KO-LIGHT cells cytotoxicity, ATP luminescence | AID 651994 | 2,500 tested, 32% active;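 active = mean cytotoxicity at 5 µM above about 25%, limit read from the data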;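 also: cells exposed to compound overnight for roughly 16 to 18 hours; plate controls were DMSO wells with cells for no effect and medium without cells for full effect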
Wnt3a counter: counter-screen for Gli-SUFU antagonists: Wnt3a reporter inhibition | AID 651995 | Wnt-LIGHT cells, Wnt3a-driven luciferase reporter, luminescence | 2,500 tested, 20% active | inhibition, % at 6.25 µM | shares compounds with Gli-Sufu block;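 active = mean inhibition above about 25%, limit read from the data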
Numbers without * were called inactive.

What do the screens show for `CCCC(=O)Nc1ccc2c(c1)OC[C@@H](C)N(C(=O)c1cccnc1)C[C@@H](C)[C@H](OC)CN(C)C2=O`?
PAX8 reporter: 3.5

How did C[C@H]1CCCCO[C@H](CN(C)S(=O)(=O)c2ccc(Cl)cc2)[C@@H](C)CN([C@@H](C)CO)C(=O)c2cc(NC(=O)NC3CCCCC3)ccc2O1 do in these assays?
PAX8 reporter: 3.0

Results for Cc1noc(C)c1NC(=O)Nc1ccc2c(c1)C(=O)N([C@@H](C)CO)C[C@@H](C)[C@@H](CN(C)C(=O)C1CCCCC1)OCCCC[C@@H](C)O2 ?
PAX8 reporter: -8.9

How did C/C=C/c1ccc([C@H]2[C@@H](CO)N(Cc3cncnc3)C23CN(C(C)=O)C3)cc1 do in these assays?
PAX8 reporter: -2.6

Results for CC1Sc2n(c3ccccc3[n+]2C)N=C1c1ccccc1 (stereo not drawn) ?
Mdm2-MdmX inh: 23.3; Beta cell apopt: 36.8; CSC inhib: -3.3; PAX8 reporter: 67.6*; Shn3 inh set2: 70.2; Gli-Sufu block: 59.4*; Gli-Sufu confirm: 74.9*; Gli cytotox: 27.0*; Wnt3a counter: 12.1

What do the screens show for `CS(=O)(=O)Cc1ccc(C(=O)NCC2(N3CCCCC3)CCCCC2)cc1`?
Mdm2-MdmX inh: 16.7; Beta cell apopt: -4.1; CSC inhib: -4.0; PAX8 reporter: 5.4; Shn3 inh set2: -5.8; Gli-Sufu block: 52.5; Gli-Sufu confirm: 29.1; Gli cytotox: 17.3; Wnt3a counter: 0.2

How did COc1ccc(CC2(CO)CCN(CC3=Cc4cc(Cl)ccc4OC3)CC2)cc1 do in these assays?
Mdm2-MdmX inh: 37.5; Beta cell apopt: 115.3*; CSC inhib: -1.6; PAX8 reporter: 19.5; Shn3 inh set2: 90.4*; Gli-Sufu block: 57.4*; Gli-Sufu confirm: 59.7*; Gli cytotox: 14.0; Wnt3a counter: -27.8

Results for COC(=O)c1ccc2c(=O)n(Cc3ccc(C(=O)NCCCN4CCC(C)CC4)cc3)c(=S)[nH]c2c1 ?
Mdm2-MdmX inh: -6.1; Beta cell apopt: 2.0; CSC inhib: -1.2; PAX8 reporter: -5.7; Shn3 inh set2: 11.5; Gli-Sufu block: 4.8

What do the screens show for `Cc1ccc(CNC(=O)CCS(=O)(=O)Cc2ccc(C)cc2)cc1`?
Mdm2-MdmX inh: -15.5; Beta cell apopt: -2.9; CSC inhib: 19.7; PAX8 reporter: -4.8; Shn3 inh set2: 10.6; Gli-Sufu block: 51.2; Gli-Sufu confirm: 23.9; Gli cytotox: 1.1; Wnt3a counter: 10.3

What do the screens show for `COC(=O)[C@]12CCCCC=C1N(Cc1cccc3ccccc13)C(=O)[C@H](CC(=O)N1CCCC1)C2`?
PAX8 reporter: 3.4

Results for CC(=O)c1cnc(Nc2ccccc2)s1 ?
Mdm2-MdmX inh: -9.9; Beta cell apopt: 1.2; CSC inhib: -9.8; Shn3 inh set2: -11.3; Gli-Sufu block: 56.9*; Gli-Sufu confirm: 10.5; Gli cytotox: 7.7; Wnt3a counter: -92.1

What do the screens show for `O=C(COC(=O)c1ccc(Br)o1)Nc1ncc([N+](=O)[O-])s1`?
Mdm2-MdmX inh: 9.1; Beta cell apopt: -8.6; PAX8 reporter: -65.2; Shn3 inh set2: -33.1; Gli-Sufu block: -5.9

Results for O=C(C[C@@H]1C[C@H]2c3cc(NS(=O)(=O)c4ccccc4)ccc3O[C@H]2[C@H](CO)O1)N1CCCCC1 ?
PAX8 reporter: -1.1

How did CCN(CC)S(=O)(=O)c1ccc(Oc2ccc(S(=O)(=O)N(CC)CC)cc2)cc1 do in these assays?
Mdm2-MdmX inh: 27.2; Beta cell apopt: 112.6*; CSC inhib: -0.1; Shn3 inh set2: 76.8; Gli-Sufu block: 80.2*; Gli-Sufu confirm: 85.4*; Gli cytotox: 45.4*; Wnt3a counter: 29.5*

What do the screens show for `COCC(=O)Nc1ccc2c(c1)C(=O)N(C)[C@H]1CC[C@@H](CC(=O)NCc3ccccc3F)O[C@H]1CO2`?
PAX8 reporter: -2.0

Results for CCNc1nc(CN2CCCCC2)nc2scc(-c3ccccc3)c12 ?
Mdm2-MdmX inh: 31.1; Beta cell apopt: 40.5; CSC inhib: 18.1; PAX8 reporter: 15.2; Shn3 inh set2: 75.7; Gli-Sufu block: 69.2*; Gli-Sufu confirm: 56.1*; Gli cytotox: 17.7; Wnt3a counter: -31.8

What do the screens show for `N#Cc1ccc(-c2ccc([C@@H]3[C@@H](CO)N4C(=O)CN(C(=O)C5CCCC5)C[C@@H]34)cc2)cc1`?
PAX8 reporter: 8.5

Results for CCOC(=O)c1sc(NC(=O)c2ccncc2)c(C#N)c1C ?
Mdm2-MdmX inh: 10.1; Beta cell apopt: 9.6; CSC inhib: -1.5; PAX8 reporter: 10.2; Shn3 inh set2: 13.4; Gli-Sufu block: 23.8

Results for Clc1ccc(C[n+]2cc(-c3ccccc3)n3c2CCC3)cc1Cl ?
Mdm2-MdmX inh: 4.7; Beta cell apopt: 16.8; CSC inhib: -4.2; PAX8 reporter: 15.6; Shn3 inh set2: 10.1; Gli-Sufu block: 59.2*; Gli-Sufu confirm: 51.0*; Gli cytotox: 37.5*; Wnt3a counter: -28.4

Results for O=C(Nc1cc(F)ccc1F)N1CCCCN2[C@H](C1)[C@@H](c1ccc(-c3ccccc3)cc1)[C@@H]2CO ?
PAX8 reporter: 33.1

How did O=C(C[C@@H]1C[C@@H]2c3cc(NC(=O)C4CCC4)ccc3O[C@@H]2[C@H](CO)O1)NC1CCCC1 do in these assays?
PAX8 reporter: -0.5

How did CCN(CC)S(=O)(=O)c1ccc(Oc2ccccc2OC)cc1 do in these assays?
Mdm2-MdmX inh: 7.8; Beta cell apopt: -1.4; CSC inhib: -7.6; PAX8 reporter: -17.7; Shn3 inh set2: -1.4; Gli-Sufu block: 1.6

Results for C[C@H]1CN([C@@H](C)CO)C(=O)Cc2cc(NS(=O)(=O)c3cn(C)cn3)ccc2O[C@@H]1CN(C)C(=O)Nc1ccccc1 ?
PAX8 reporter: -17.3

What do the screens show for `O=S(=O)(Cc1ccccc1)N1CCCCN2[C@H](CO)[C@H](c3ccc(-c4ccccc4)cc3)[C@@H]2C1`?
PAX8 reporter: -12.9

Screens from PubChem.
